Screens: PubChem, National Center for Advancing Translational Sciences (NCATS)
An excerpt weighted towards active compounds, which were near 2.3% of everything screened.
Giardia kill: Small Molecules that selectively kill Giardia lamblia: qHTS; AID 540267, 2011; hit rate 0.15% among 340,000; Giardia lamblia trophozoite viability; activity change, % at 7.66 µM, hits read low; in the data active = activity change below about -80%; inconclusive = between about -30% and that limit;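 note: parasites exposed to compound for two days anaerobically before the ATP read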
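Luminescent ATP signal served as the viability read-out, measured 15-30 min after adding ATP detection reagent to trophozoites that had been incubated with compounds for 48 hrs at 37 deg C anaerobically at 100 cells/well.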
IDH1 R132H inh: qHTS for Inhibitors of mutant isocitrate dehydrogenase 1 (IDH1): qHTS; Isocitrate dehydrogenase [NADP] cytoplasmic (Homo sapiens), O75874; IDH1-R132H enzyme, NADPH consumption, diaphorase/resazurin fluorescence; Potency, µM (highest dose often 76.6 µM), usual class: inhibitors; hit rate 0.093% among 390,000; AID 602179, 2012; note: nearly all actives have a fitted effect of over 65% in size
Target sequence (O75874 whole entry R132H, stated change not applied): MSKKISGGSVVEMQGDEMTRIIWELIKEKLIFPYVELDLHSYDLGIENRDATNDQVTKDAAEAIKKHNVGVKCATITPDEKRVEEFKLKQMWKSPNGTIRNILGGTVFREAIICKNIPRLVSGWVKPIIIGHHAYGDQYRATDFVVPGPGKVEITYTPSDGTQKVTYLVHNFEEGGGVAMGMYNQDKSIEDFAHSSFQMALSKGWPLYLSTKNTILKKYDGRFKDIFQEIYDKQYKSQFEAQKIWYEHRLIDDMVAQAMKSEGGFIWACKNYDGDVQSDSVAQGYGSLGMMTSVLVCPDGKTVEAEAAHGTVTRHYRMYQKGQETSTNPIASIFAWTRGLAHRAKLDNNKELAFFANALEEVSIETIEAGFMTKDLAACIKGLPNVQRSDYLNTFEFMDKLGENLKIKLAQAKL
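IDH1-R132H (0.5 ug/mL) preincubated 30 min with compound, then NADPH (0.016 mM) and alpha-KG (2 mM) added; 80 min at RT, pH 7.5. Remaining NADPH coupled via diaphorase/resazurin to fluorescence (540/590 nm); concentration-response curves normalized to no-enzyme control.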
Nrf2 inh: Nrf2 qHTS screen for inhibitors; A549 ARE-Fluc reporter, luciferase luminescence, 18-24 h; Potency, µM (highest dose often 46 µM), most hits filed as inhibitors; hit rate 2.1% among 360,000; note: nearly all actives have a fitted effect of over 60% in size
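A549 ARE_Fluc cells (5000/well, 5% FBS OPTI-MEM) pre-incubated 2 h, then treated with compounds 18-24 h at 37C/5% CO2 in concentration-response. CellTiter-Fluor viability read first; BugLite luciferase luminescence after 15 min at room temperature gives Nrf2 activity.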
A549 tox: Nrf2 qHTS screen for inhibitors: counterscreen for cytotoxicity. A549 ARE-Fluc cells, CellTiter-Fluor viability, 18-24 h. Potency, µM (doses to about 46 µM), actives largely listed as inhibitors. hit rate 0.16% among 390,000
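Cytotoxicity counterscreen: CellTiter-Fluor fluorescence was measured in A549 ARE_Fluc cells after 18-24 h of compound exposure in a concentration series. The subsequent BugLite luminescent read reports ARE-luciferase activity.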
Apoferritin bind: qHTS Assay for Identification of Novel General Anesthetics; Ferritin light chain (Equus caballus), P02791; apoferritin/1-aminoanthracene competitive binding, fluorescence; Potency, µM (doses to about 77.5 µM), usual class: inhibitors; hit rate 0.074% among 350,000; AID 485281, 2010; note: nearly all actives have a fitted effect of over 20% in size
Target sequence (P02791 2-175 limits assumed): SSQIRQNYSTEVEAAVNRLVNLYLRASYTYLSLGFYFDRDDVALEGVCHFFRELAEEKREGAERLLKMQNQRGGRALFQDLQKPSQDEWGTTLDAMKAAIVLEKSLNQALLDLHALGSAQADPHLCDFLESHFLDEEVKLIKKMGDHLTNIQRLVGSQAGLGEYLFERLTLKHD
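Apoferritin-based anesthetic binding model; compound displacement of fluorescent 1-AMA measured as endpoint fluorescence after 10 minutes at room temperature, scaled to free-ligand and complex controls.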
Nrf2 ARE act: qHTS of Nrf2 Activators. AREc32 ARE-luciferase reporter (MCF7-derived line), luminescence, 24 h. Potency, µM (series often up to 46.1 µM), usual class: activators. AID 624171, 2012. hit rate 0.31% among 410,000; note: nearly all actives have a fitted effect of over 65% in size
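Each well held 1000 AREc32 cells, which were incubated with compound for 24 hr at 37 deg C after overnight attachment, and ARE reporter activity was quantified by firefly luciferase luminescence.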
Of the large screens only hits and unclear results are named; the others gave an inactive call. Unless noted, calls come from the whole dose curve; as a rule, active = well fitted curve in the direction sought with a large enough effect; inconclusive = small, poorly fitted or top-dose-only effect, or another doubt; inactive = no such curve, though single readings can be large; an effect the other way counts as inactive or inconclusive.

O=C(c1ccccc1)C(CCC(CN1CCOCC1)C(=O)c1ccccc1)CN1CCOCC1 (configuration not stated)	Nrf2 inh 23µM
COc1ccc(C(=O)Nc2sc3c(c2C(N)=O)CCCC3)cc1OC	none (no result: Giardia kill, IDH1 R132H inh, Nrf2 inh, A549 tox, Nrf2 ARE act)
Cc1nn(Cc2ccc(Cl)cc2)c(C)c1NC(=O)c1noc2c1CCc1ccccc1-2	Nrf2 inh 16µM, A549 tox inconclusive
Oc1ccccc1C1NN=C(c2ccccc2)S1 (configuration not stated)	Nrf2 inh inconclusive, Nrf2 ARE act 7.08µM
COc1cc(/C=C/c2sc3ccccc3[n+]2CCCS(=O)(=O)[O-])ccc1O	Nrf2 inh inconclusive, A549 tox 12µM
Cc1nc2ccccc2n1/N=C/c1ccc([N+](=O)[O-])s1	Giardia kill inconclusive, Nrf2 inh inconclusive, A549 tox inconclusive
CC1(C(=O)NS(=O)(=O)c2cccc(Cl)c2)CCN1C(=O)Cc1ccc(-c2ccccc2)cc1 (configuration not stated)	none (no result: Giardia kill, IDH1 R132H inh, Nrf2 inh, A549 tox, Apoferritin bind)
COc1ccc(C2c3c(N)nc(CCCc4ccccc4)nc3Oc3ccc4ccccc4c32)cc1OC (configuration not stated)	none (no result: Giardia kill, IDH1 R132H inh, Apoferritin bind, Nrf2 ARE act)
CCN(C1CCCCC1)S(=O)(=O)c1ccc(S(=O)(=O)NCc2ccncc2)cc1	Nrf2 inh 8.2µM
CCCCn1nnnc1C(c1cc2ccccc2o1)N(CCC#N)Cc1ccccc1 (configuration not stated)	none (no result: Giardia kill, IDH1 R132H inh, Nrf2 inh, A549 tox, Apoferritin bind)
COc1ccccc1NC(=O)C(C)OC(=O)/C=C/c1ccc2ccccc2n1 (configuration not stated)	Nrf2 ARE act 18µM (no result: Apoferritin bind)
Cc1nn(C)c(Cl)c1NC(=O)OCc1ccc(Cl)cc1Cl	Nrf2 inh 16.4µM
Cc1cc(Cl)ccc1OCC(=O)NCc1ccncc1	none
O=[N+]([O-])c1ccc(O)c(-c2ccnc3cc(-c4ccccc4)nn23)c1	Nrf2 inh 18µM, A549 tox 16µM (no result: Giardia kill)
O=C(NCCc1ccc(Cl)cc1)c1cc2c(s1)-c1ccccc1OC2	Nrf2 inh inconclusive (no result: Giardia kill)
O=C(NCCc1ccc(Cl)cc1)C1CCN(S(=O)(=O)c2ccc3[nH]ccc3c2)CC1	none (no result: Giardia kill, Nrf2 inh)
Cc1cc2c(s1)c1cnn(Cc3ccc(-c4ccccc4)cc3)c(=O)c1n2C	none (no result: Giardia kill, IDH1 R132H inh, Apoferritin bind, Nrf2 ARE act)
CN(CCc1ccccc1)C(=O)c1cccc(NC(=O)Cc2cccc(NC(=O)C3CCCN(C(=O)c4ccccc4)C3)c2)c1 (configuration not stated)	Nrf2 inh 26µM (no result: Apoferritin bind)
O=C(CNC(=O)c1ccccc1)N[C@H](C(=O)Nc1cc(C(F)(F)F)ccc1Cl)c1ccccc1	none (no result: Giardia kill, IDH1 R132H inh, Apoferritin bind, Nrf2 ARE act)
O=C(O)c1ccc(N/N=C/c2cc3cc4c(cc3nc2Cl)OCCO4)cc1	Giardia kill -88, Nrf2 inh inconclusive
COc1ccc(NC(=O)c2oc3ccccc3c2NC(=O)c2cccc(F)c2)c(OC)c1	none (no result: Giardia kill)
CSc1ncc(Cl)c(C(=O)Nc2cccnc2)n1	Nrf2 ARE act 11.2µM
CCCN(Cc1ccccc1)C(=S)Nc1cccc(C(F)(F)F)c1	Nrf2 inh 21µM
O=C(Cn1ncc(Cl)c(Cl)c1=O)N1CCN(Cc2ccccc2)CC1	Nrf2 inh inconclusive, A549 tox inconclusive, Nrf2 ARE act inconclusive
COc1ccc(OC)c(-c2cc(C(=O)Nc3c(C)nn(Cc4ccccc4)c3C)no2)c1	Nrf2 inh 15µM
CCN(CC)S(=O)(=O)c1ccc(NC(=O)CSc2nnc3c(n2)[nH]c2ccccc23)cc1	Giardia kill inconclusive (no result: IDH1 R132H inh, Apoferritin bind, Nrf2 ARE act)
CCC(C)C(=O)Nc1nc(C)c(-c2csc(Nc3cc(Cl)ccc3OC)n2)s1 (configuration not stated)	Nrf2 inh 8.2µM
Clc1ccc(CCNC(c2cccc(Cl)c2)c2nnc(-c3ccccc3)o2)cc1 (configuration not stated)	none (no result: Giardia kill)
O=[N+]([O-])c1cccc(-c2cc3cccc[n+]3cc2-c2cccc([N+](=O)[O-])c2)c1	none
N#Cc1c(Cl)nsc1NC(=O)c1ccccc1	Nrf2 inh 2.6µM, A549 tox inconclusive
CCOc1ccc(CCNC(=O)CN2C(=O)COc3ccc(S(=O)(=O)N4CCCCCC4)cc32)cc1	none (no result: Giardia kill)
CC(=O)c1cccc(N=c2scc(-c3ccc(S(=O)(=O)N4CCOCC4)cc3)n2CCO)c1	Nrf2 inh 15µM
Cc1ccccc1CS(=O)(=O)c1nnc([C@H](Cc2ccccc2)NC(=O)OC(C)(C)C)o1	Nrf2 inh 23.1µM, Apoferritin bind inconclusive
COc1ccccc1NC(=O)c1c(NC(=O)c2cccs2)sc2c1CCC(C(C)(C)C)C2 (configuration not stated)	none (no result: Giardia kill)
Nc1nc(-c2cccc(Br)c2)cs1	Apoferritin bind 32µM (no result: Nrf2 inh)
CN(CC(=O)Nc1ccc(F)cc1)C(=O)c1ccc(-c2ccc(F)cc2)o1	none (no result: Giardia kill, Nrf2 inh, A549 tox, Apoferritin bind)
COc1ccc(/C=C2\CCc3ccccc3C2=O)cc1Cn1cccn1	Nrf2 inh 2.3µM, Apoferritin bind inconclusive
COc1ccc(-c2onc(C)c2C)cc1S(=O)(=O)NC1CCCCC1	none (no result: Giardia kill)
O=C(CN1CCN(c2ccccn2)CC1)Nc1ccc(Oc2ccccc2)cc1	Apoferritin bind inconclusive (no result: Nrf2 inh)
CC(C)S(=O)(=O)c1csc(NC(=O)Nc2cc(Cl)ccc2Cl)c1Cl	Nrf2 inh 18µM
NCCCN(Cc1ccc(Cl)c(Cl)c1)c1ccc(Br)cn1	none (no result: IDH1 R132H inh, Apoferritin bind, Nrf2 ARE act)
CN(C)S(=O)(=O)Oc1ccsc1C(=O)Nc1ccc(Br)cc1	Nrf2 inh 21µM, A549 tox inconclusive
CCCC(C)C(=O)Nc1nc(C)c(-c2csc(Nc3ccc(Cl)cc3)n2)s1 (configuration not stated)	Nrf2 inh 14.6µM
O=C(Nc1cccc2cccnc12)c1csc(COCCO)n1	none (no result: Giardia kill, IDH1 R132H inh, Nrf2 inh, A549 tox, Apoferritin bind)
